From PubChem BioAssay
EBV LMP1 NFkB = reduces LMP1-driven NF-kappaB luciferase signal | inhibition, % at 12.5 µM | hit rate 0.69% among 350,000 | LMP1-induced NF-kappaB luciferase reporter cells, luminescence; in the data active = inhibition above about 41%; inconclusive = no clear call, values can overlap the other calls;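 note: 0% = neutral control wells and 100% = reference inhibitor control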
TROY NFkB inh = blocks TROY-dependent signaling in reporter cells. Q293 LMP1-TROYcd NF-kB luciferase reporter, 4 h. AID 1347056. hit rate 0.98% among 360,000. inhibition, % at 10 µM;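 active = compounds whose plate-normalised and pattern-corrected inhibition of the luciferase reporter signal at the single screening dose is 50% or more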
aDG glyco up = alpha-DG glycosylation activation; Pro5-aDG cells, alpha-DG glycosylation AlphaScreen (IIH6); 0% Pro5, 100% B10-LARGE cell signal; activation, % at 10 µM; hit rate 0.22% among 360,000; AID 624168;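 active = activation of at least 8% versus controls, or a plate z-score of at least 8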;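 note: Pro5 are CHO cells carrying HIG-tagged alpha-DG that lacks glycosylation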
HSP90 refold inh = HSP90 refolding inhibition in rabbit reticulocyte lysate; luciferase refolding luminescence, 3 h; inhibition, % at 5.6 µM; hit rate 0.91% among 290,000; AID 1789;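 active = inhibition above the screen-wide mean plus 3 SD, computed separately per campaign, cut at about 16% in these data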;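 note: 0% = DMSO wells and 100% = 60 µM geldanamycin wells; inhibitors lower the luminescence because luciferase stays unfolded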
TWEAK Fn14 block = TWEAK-Fn14 signaling inhibition; TWEAK-stimulated Fn14 reporter cells, luciferase luminescence, 8 h; inhibition, % at 10 µM; hit rate 2% among 360,000; in the data active = inhibition above about 50%
LGR2 antag = inhibitors of bursicon-induced Drosophila LGR2 receptor cAMP signaling | HEK293 LGR2, CRE-luciferase, bursicon-stimulated, 4 h | inhibition, % at 9.99 µM | hit rate 0.35% among 380,000 | AID 720647;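 active = drop in luminescence signal, shown as inhibition above about 50% in the replicate tests, limit read from the data, passing the limit was not always enough; inconclusive = probably only some replicates passing the limit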;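 note: agonist challenge used bursicon conditioned medium at about half maximal strength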
* hit, by the source's call; ? = inconclusive; nt = no result shown. Rows were chosen to be rich in hits. Some 2.6% of all compounds tested hit in one or more screens of this group.

SMILES	EBV LMP1 NFkB	TROY NFkB inh	aDG glyco up	HSP90 refold inh	TWEAK Fn14 block	LGR2 antag
COc1ccc(NC(=O)N(C)C[C@H]2OCCCC[C@H](C)Oc3ccc(NS(=O)(=O)c4c(C)noc4C)cc3C(=O)N([C@@H](C)CO)C[C@H]2C)cc1	nt	nt	nt	nt	nt	2.1
CCOC(=O)NCc1ccc(CNC(=O)OCC)cc1	1.6	nt	0.0	1.9	73.4*	nt
COCC(=O)N1CCC2(CC1)CN(Cc1ccc3c(c1)OCO3)[C@H](CO)c1c2c2ccc(OC)cc2n1C	nt	nt	nt	nt	nt	3.3
COc1cccc(S(=O)(=O)N2CC3(CN(C(=O)Nc4cccc(F)c4)[C@@H](CO)c4[nH]c5cc(OC)ccc5c43)C2)c1	nt	nt	nt	nt	nt	20.9
COc1ccc(/C(N)=N/OC(=O)c2cccc([N+](=O)[O-])c2C)cc1	-22.1	-41.8	-0.2	0.9	-20.0	18.6
O=C1CN(C(=O)COc2ccc(Cl)c(Cl)c2)c2ccccc2N1	10.8	9.6	-0.3	nt	2.2	0.4
CC=Cc1ccc2n(c1=O)C[C@H]1[C@H](CO)[C@@H](C(=O)NC3CCC3)[C@@H]2N1C(=O)c1ccccn1 (mixture of isomers)	nt	nt	nt	nt	nt	-2.7
CCOc1ccccc1CNC(=O)C1CCN(C(=O)c2sccc2-n2cccc2)CC1	-4.8	25.7	0.0	-2.2	64.0*	0.5
N#C/C(=C\c1coc2ccc(O)cc2c1=O)C(=O)Nc1nc2ccccc2s1	-4.9	51.7*	-0.1	13.8	73.3*	16.7
COCC(=O)Nc1ccc2c(c1)C(=O)N(C)C[C@H](OC)[C@@H](C)CN(Cc1ccccc1)[C@@H](C)CO2	nt	nt	nt	nt	nt	-8.6
CC(C)C(=O)Nc1cccc(NC(=O)c2ccc(Cl)cc2Cl)c1	-4.3	56.0*	-0.1	-1.7	-0.4	9.3
Cc1cc(/C=C2/C(=O)NN(c3ccccc3)C2=O)c(C)n1-c1ccc(O)cc1	37.3	82.7*	-0.8	-2.0	88.0*	44.8
O=c1cc(C(F)(F)F)nc(SCc2cccc3ccccc23)[nH]1	-2.4	62.2*	0.1	-2.4	-28.0	4.3
COc1cc(OC)c(OC)cc1/C=N/NC(=O)c1cccc(S(=O)(=O)N2CCOCC2)c1	18.2	9.7	-0.1	-1.1	-14.2	-3.2
C[C@@H]1CCCCO[C@H](CN(C)Cc2ccc3c(c2)OCO3)[C@@H](C)CN([C@@H](C)CO)C(=O)c2cc(NC(=O)c3ccccc3)ccc2O1	nt	nt	nt	nt	nt	3.0
C[C@@H]1CN([C@@H](C)CO)C(=O)c2cc(/C=C/c3ccccc3)cnc2O[C@H]1CN(C)Cc1ccccc1	nt	nt	nt	nt	nt	-7.1
Nc1c(S(=O)(=O)c2cccs2)c2nc3ccccc3nc2n1Cc1ccc2c(c1)OCO2	-22.8	15.1	0.2	0.8	41.5	nt
Cn1nnnc1Sc1ncnc2scc(-c3ccccc3Br)c12	10.4	29.9	0.5	nt	38.6	20.2
COc1ccc(C(=O)CC(Sc2ccccc2N)c2ccc(OC)cc2)cc1 (configuration not stated)	-73.1	12.8	0.2	nt	79.8*	67.6*
S=C(NC12CC3CC(CC(C3)C1)C2)N1CCOCC1	3.5	1.0	0.3	-2.5	-7.0	-12.1
COc1ccc2c3c(n(C)c2c1)[C@@H](CO)N(C(=O)CC1CC1)CC31CCN(C(=O)C2CCC2)CC1	nt	nt	nt	nt	nt	-4.6
CCc1nnc(NC(=O)c2ccc(S(=O)(=O)N3CCCc4ccccc43)cc2)o1	7.4	15.6	0.6	1.9	22.6	0.9
COc1cc([N+](=O)[O-])cc(/C=C2/SC(=S)N(Cc3ccccc3)C2=O)c1O	20.7	48.1	0.0	-2.3	70.0*	26.8
CC(=O)Nc1ccc(-c2cn3cc(C)ccc3n2)cc1	-6.6	-74.2	0.8	4.1	3.2	13.4
C[C@H](CO)N1C[C@H](C)[C@@H](CN(C)C(=O)c2ccncc2)Oc2ncc(C#CC3CCCCC3)cc2C1=O	nt	nt	nt	nt	nt	9.8
SMILES	EBV LMP1 NFkB	TROY NFkB inh	aDG glyco up	HSP90 refold inh	TWEAK Fn14 block	LGR2 antag
CC(C)c1ccc(N=Cc2c(O)c3ccccc3oc2=O)cc1	-27.2	69.0*	0.1	14.4	82.5*	-16.7
C[C@@H]1CCCCO[C@H](CN(C)C(=O)CCCN(C)C)[C@@H](C)CN([C@H](C)CO)C(=O)c2cc(NC(=O)Nc3ccc(F)cc3)ccc2O1	nt	nt	nt	nt	nt	-4.0
COc1ccc(S(=O)(=O)N(C)C[C@H]2Oc3ccc(NC(=O)Nc4ccc(C(F)(F)F)cc4)cc3CC(=O)N([C@@H](C)CO)C[C@@H]2C)cc1	nt	nt	nt	nt	nt	5.4
C#CCN(C[C@@H]1[C@@H](OC(=O)NCc2ccccc2F)[C@@H](OC(=O)NCc2ccccc2F)Cn2c(=O)ccc(=O)n21)S(=O)(=O)c1ccc(C)cc1	61.2*	61.2*	-0.3	nt	106.9*	68.0*
O=C(COC(=O)c1ccccc1NS(=O)(=O)c1cccs1)NC1CCCCC1	-5.1	27.9	-0.2	-0.5	2.1	-5.1
COc1cccc2c1C(=N)c1c(O)c3c(c(O)c1C2=O)CC(O)(C(C)=O)CC3OC1CC(N)C(O)C(C)O1 (configuration not stated)	52.9*	-43.4	-0.9	nt	-138.6	nt
COc1ccccc1C(=O)NC(=S)Nc1ccc(Cc2ccncc2)cc1	13.0	61.8*	0.1	2.8	22.9	0.8
COc1ccc(C=C(C(C)=O)C(=O)c2ccccc2)cc1	nt	-2.4	0.1	nt	27.6	17.3
Cc1ccc(NC(=O)/C=C/c2ccc([N+](=O)[O-])s2)c(C)c1	84.2*	4.0	-0.4	1.9	90.9*	23.3
C=C(C(=O)c1ccccc1)C(C)CC(=O)c1ccccc1 (configuration not stated)	-6.9	-19.1	2.0	1.4	63.2*	10.9
CC1=CC(=C2C(=O)c3ccccc3C2=O)C=C(C)N1C	-17.7	-21.3	-0.2	-1.4	10.2	-11.9
O=C(CCS(=O)(=O)c1ccc(Cl)cc1)N1CCCc2ccccc21	-2.2	64.9*	-0.3	10.4	53.1*	0.4
O=C(Nc1ccc(N2CCCCC2)c(Cl)c1)c1cccnc1	-14.4	-66.4	0.4	-0.1	-110.5	nt
CC1(C)C2CCC1(C)C(OCC[N+](C)(C)CC(=O)OC1CCCCC1)C2 (configuration not stated)	68.3*	20.4	-0.5	3.8	11.5	-22.1
N#C[C@@H]1[C@@H](c2ccccc2)[C@H](CO)N1S(=O)(=O)Cc1ccccc1	nt	nt	nt	nt	nt	6.2
O=C(N[C@@H](Cc1ccccc1)C(=O)N[C@@H](Cc1ccccc1)C(=O)O)OCc1ccccc1	-0.1	6.5	0.2	nt	4.6	-24.4
COc1ccc(S(=O)(=O)N(C)C[C@H]2Oc3ccc(NC(=O)Nc4cccc5ccccc45)cc3C(=O)N([C@H](C)CO)C[C@H]2C)cc1	nt	nt	nt	nt	nt	-19.6
COc1ccc(NC(=O)c2c(Nc3ccccc3)sc(C(=O)c3ccc(F)cc3)c2N)cc1	25.1	16.4	0.9	5.0	52.0*	nt
CCCc1c(C(=O)Nc2ccc(C(F)(F)F)cc2)cnn1-c1ccccc1	62.5*	5.2	0.8	1.3	-23.4	-15.8
COc1cc(CC(NC(C)=O)C(=O)NC2CCN(C(=O)c3ccc(C)cc3)CC2)cc(OC)c1 (configuration not stated)	-10.5	-11.5	0.0	-4.7	3.2	0.6
CCOc1ccc(-c2cc(C(=O)Nc3ccc4c(c3)OCCO4)c3ccccc3n2)cc1	-12.0	-27.4	-0.2	-2.3	24.7	nt
